Results filed as inconclusive are left out. Activity calls are given as the source filed them. The call rests on the fitted dose curve; in most records, active means well fitted inhibition curve with a large enough effect; inconclusive means small, poorly fitted or top-dose-only effect; inactive means flat fitted curve, though single readings scatter.
How the values were obtained:
CRL-7250 = normal cell line; assay: Cytotoxic Profiling of Annotated Libraries Using Quantitative High-Throughput Screening (AID 1296008); details: Five cell lines viability, CellTiter-Glo ATP luminescence, 48-72 h; max response: stronger effect = lower value; on max response: on the % scale 0 is the no-effect control and ±100 the full control effect
In short: (§1)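 Cytotoxicity was measured as CellTiter-Glo ATP luminescence, read after 10 min at room temperature. Compound treatment of the cells lasted 48 or 72 hr at 37 degrees Celsius in a qHTS format.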

HaCat [1] = assay: as above; details: Five cell lines viability, CellTiter-Glo ATP luminescence, 48-72 h; max response: stronger effect = lower value
In short: as §1

KB-3-1 = assay: as above; details: Five cell lines viability, CellTiter-Glo ATP luminescence, 48-72 h; max response: stronger effect = lower value
In short: as §1

NIH3T3 = assay: as above; details: Five cell lines viability, CellTiter-Glo ATP luminescence, 48-72 h; max response: stronger effect = lower value
In short: as §1

HACAT [2] = assay: qHTS assay to identify novel small-molecules to repurpose for Merkel cell carcinoma treatment (AID 1296009); details: MCC and control cell lines, CellTiter-Glo viability, 72 h; at 44.8 µM (top of the series) unless noted
In short: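 Cell viability measured by CellTiter-Glo following 72 hr compound treatment at 37 degree celsius, with NPC and MIPE libraries tested in 8- and 11-point concentration series.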

Measured: max response
Further: nearly all actives have a fitted effect of over 60% in size.

O=C(O)c1cc(N(Cc2ccc(C3CCCCC3)cc2)C(=O)c2ccc(Oc3ccccc3)cc2)ccc1O
inactive: CRL-7250 -16.9% | HaCat [1] | KB-3-1 | NIH3T3 -0.211% | HACAT [2]

CCNC(=O)N1CCCN(c2ccc(C(=O)NCCc3ccc(Cl)cc3Cl)cc2NC(=O)c2cccc(Cl)c2)CC1
inactive: CRL-7250 -3.91% | HaCat [1] | KB-3-1 -2.47% | NIH3T3 2.92% | HACAT [2]

C=C1C(=O)OC2C=C(C)CC/C=C(\CO)CC(O)C12 (stereo not given)
inactive: CRL-7250 -3.89% | HaCat [1] | KB-3-1 5.92% | NIH3T3 -2.7% | HACAT [2]

O=C(Nc1ccc(N(Cc2ccsc2)C(=O)Cn2nnc3ccccc32)cc1)C1CC1
inactive: CRL-7250 -5.74% | HaCat [1] | KB-3-1 6.41% | NIH3T3 4.89% | HACAT [2]

COc1cc(/C=C2\CC[C@H]3COC[C@@H](c4cc(F)c(F)c(F)c4)N3C2=O)ccc1-n1cnc(C)c1
inactive: CRL-7250 3.12% | HaCat [1] | KB-3-1 | NIH3T3 | HACAT [2]

CC(=O)OCC(=O)[C@@]12O[C@@H]1C[C@H]1[C@@H]3CC=C4C[C@@H](O)CC[C@]4(C)[C@H]3CC[C@@]12C
inactive: CRL-7250 1.57% | HaCat [1] | KB-3-1 | NIH3T3 | HACAT [2]

O=S1(=O)CCN(Cc2cc(NCC3CCOCC3)c3[nH]c(-c4ccccc4)cc3c2)CC1
inactive: CRL-7250 -9.27% | HaCat [1] | KB-3-1 4.46% | NIH3T3 -21.1% | HACAT [2]

CC(=O)c1ccc2c(c1)[C@H](NC(=O)c1ccc(F)c(Cl)c1)[C@H](O)C(C)(C)O2
inactive: CRL-7250 -9.32% | HaCat [1] | KB-3-1 2.28% | NIH3T3 | HACAT [2]

CN1CC[C@@H](c2c(O)cc(O)c3c(=O)cc(-c4ccc(C(F)(F)F)cc4Cl)oc23)[C@@H]1CO
inactive: CRL-7250 | HaCat [1] | KB-3-1 5.55% | NIH3T3 -4.65% | HACAT [2]

COC(=O)c1ccc2c(c1)[nH]c1ncnc(NCCCN3CCCCC3)c12
inactive: CRL-7250 -8.38% | HaCat [1] | KB-3-1 -20.2% | NIH3T3 | HACAT [2]

CC(C)c1c(O)ccc2c1CC[C@H]1C(C)(C)CCC[C@]21C
inactive: CRL-7250 | HaCat [1] | KB-3-1 7.3% | NIH3T3 | HACAT [2]

C/C=C(/C)C(=O)OC1C=C2C3C(C)C(C)C(OC(=O)C(C)C(C)O)CC3(C)CCC2(C)C2(C)CC(OC(C)=O)C3C(C)(C)C(O)C(=O)CC3(C)C12 (stereo not given)
inactive: CRL-7250 0.415% | HaCat [1] | KB-3-1 5.54% | NIH3T3 -9.86% | HACAT [2] inactive [at 17.4 µM]

CCOC(=O)N1CCC(N2CCC[C@@H](NC(=O)c3ccccc3C)C2)CC1
inactive: CRL-7250 -6.33% | HaCat [1] | KB-3-1 8.62% | NIH3T3 | HACAT [2]

O=[N+]([O-])c1ccc(Oc2ccc3c(c2)CCC(c2ccccc2)O3)nc1 (stereo not given)
inactive: CRL-7250 | HaCat [1] | KB-3-1 -24.2% | NIH3T3 -17% | HACAT [2]

Cc1ccc(-c2ncc[nH]2)cc1NC(=O)c1ccc(OCc2ccccn2)cc1
inactive: CRL-7250 -5.69% | HaCat [1] | KB-3-1 -1.78% | NIH3T3 -1.84% | HACAT [2]

CC(C)(Cc1nc(-c2ccc(O)cn2)no1)C(=O)NC1=C(C(=O)O)CCCC1
inactive: CRL-7250 -1.84% | HaCat [1] | KB-3-1 2.15% | NIH3T3 -20.8% | HACAT [2]

NS(=O)(=O)c1ccc(NC(=O)Nc2ccc(F)cc2)cc1
inactive: CRL-7250 | HaCat [1] | KB-3-1 -12% | NIH3T3 2.88% | HACAT [2]

CNC(C)C(=O)NC(C(=O)N1CCCC1C(=O)Nc1snnc1-c1ccccc1)C1CCCCC1 (stereo not given)
inactive: CRL-7250 0.759% | HaCat [1] | KB-3-1 3.39% | NIH3T3 | HACAT [2]

O=C(c1cc(Cc2n[nH]c(=O)c3ccccc23)ccc1F)N1CCCNCC1
inactive: CRL-7250 0.306% | HaCat [1] | KB-3-1 | NIH3T3 0.0332% | HACAT [2]

COC1C=C(C)C(O)(CO)C2(C)CCCC(C)(C)C12 (stereo not given)
inactive: CRL-7250 | HaCat [1] | KB-3-1 2.43% | NIH3T3 -0.263% | HACAT [2]

COC(=O)C(Cc1ccc(OCCn2c(=O)sc3cc(C(=O)c4ccccc4)ccc32)cc1)C(=O)OC
inactive: CRL-7250 -17% | HaCat [1] | KB-3-1 0.264% | NIH3T3 2.75% | HACAT [2]

CC[C@H](C)/C=C(C)/C=C/C1=CC2=CC(=O)[C@]3(C)OC(=O)[C@@H](C(C)=O)[C@@H]3C2=CO1
inactive: CRL-7250 -1.79% | HaCat [1] | KB-3-1 4.01% | NIH3T3 -1.49% | HACAT [2]

CC(=O)O[C@H]1[C@@]2(O)C[C@H](C)[C@H](OC(=O)c3ccccc3)[C@@H]2[C@@H](OC(=O)CO)[C@]2(OC(C)=O)C[C@H]3C(=O)C(C)(C)C[C@@H]3[C@@]1(C)[C@H]2OC(C)=O
inactive: CRL-7250 -5.8% | HaCat [1] | KB-3-1 -0.153% | NIH3T3 1.84% | HACAT [2] inactive [at 17.4 µM]

COc1cc(F)c(C(C)C)cc1-c1ccc(C(F)(F)F)cc1CN1C(=O)OC(c2cc(C(F)(F)F)cc(C(F)(F)F)c2)C1C (stereo not given)
inactive: CRL-7250 3.77% | HaCat [1] | KB-3-1 | NIH3T3 | HACAT [2]

CCCOc1ccc(S(=O)(=O)N2CCN(CCO)CC2)cc1-c1nc2c(CCC)cn(CC)c2c(=O)[nH]1
inactive: CRL-7250 -15% | HaCat [1] | KB-3-1 7.41% | NIH3T3 4.33% | HACAT [2]

COc1cc(C(=O)NC(=S)Nc2cccc(NC(=O)c3ccccc3)c2)cc(OC)c1OC
inactive: CRL-7250 -13% | HaCat [1] | KB-3-1 6.94% | NIH3T3 4.46% | HACAT [2]

C/C=C(\C)C(=O)OC1C=C(C)CC(OC(=O)c2ccc(O)cc2)C2C1(C)CCC2(O)C(C)C (stereo not given)
inactive: CRL-7250 1.09% | HaCat [1] | KB-3-1 5.76% | NIH3T3 | HACAT [2] inactive [at 17.4 µM]

CCNC1(C(N)=O)CCN(c2ncnc3c2nc(-c2ccccc2Cl)n3-c2ccc(Cl)cc2)CC1
inactive: CRL-7250 | HaCat [1] | KB-3-1 6.15% | NIH3T3 -1.7% | HACAT [2]

C/C=C/C1=CC2=C(CO1)C(=O)C(C)(OC(=O)c1c(C)cc(O)cc1OC)C(O)C2 (stereo not given)
inactive: CRL-7250 3.73% | HaCat [1] | KB-3-1 2.17% | NIH3T3 1.21% | HACAT [2]

O=C(Nc1ccccc1C(=O)Nc1ccc(CCO)cc1)c1ccc([N+](=O)[O-])cc1
inactive: CRL-7250 -0.113% | HaCat [1] | KB-3-1 | NIH3T3 | HACAT [2]

COC1=CC(=O)C=C(C)C12Oc1c(Cl)c(OC)cc(OC)c1C2=O (stereo not given)
inactive: CRL-7250 0.695% | HaCat [1] | KB-3-1 | NIH3T3 -3.2% | HACAT [2]

COc1ccc(S(=O)(=O)Nc2cc(Cl)cc(Cl)c2OC)cc1N1CCNCC1
inactive: CRL-7250 -0.811% | HaCat [1] | KB-3-1 -5.04% | NIH3T3 -3.81% | HACAT [2]

CC1(C)CC[C@]2(C(=O)O)[C@H](O)C[C@]3(C)C(=CCC4[C@@]5(C)CC[C@H](O[C@@H]6O[C@H](CO[C@@H]7OC[C@H](O)[C@H](O)[C@H]7O[C@@H]7OC[C@H](O)[C@H](O)[C@H]7O)[C@@H](O)[C@H](O)[C@H]6O)C(C)(C)C5CC[C@]43C)[C@@H]2C1 (stereo not given in full)
inactive: CRL-7250 | HaCat [1] | KB-3-1 | NIH3T3 -3.93% | HACAT [2] inactive [at 9.27 µM]

Cc1nc(C(=O)N2CCC[C@H]2Cc2nnc(-c3ccccc3)o2)c(-c2ccccc2F)s1
inactive: CRL-7250 | HaCat [1] | KB-3-1 | NIH3T3 4.09% | HACAT [2]

C=C(CCC1C(C)(O)CCC2C(C)(C)C(O)CCC12C)C(O)CO (stereo not given)
inactive: CRL-7250 -26.3% | HaCat [1] | KB-3-1 -9.88% | NIH3T3 -4.7% | HACAT [2]

CC(C)(C)c1ccc2c(c1)CC[C@H]2NC(=O)Nc1cccc2[nH]ncc12
inactive: CRL-7250 -3.64% | HaCat [1] | KB-3-1 -1.56% | NIH3T3 | HACAT [2]

Cc1[nH]c2ccccc2c1CCNC(=O)c1cccs1
inactive: CRL-7250 -14.1% | HaCat [1] | KB-3-1 | NIH3T3 0.258% | HACAT [2]

O=C(Nc1cccnc1)c1cc(-c2ccnc(F)c2)ccc1OCc1ccccc1
inactive: CRL-7250 -1.07% | HaCat [1] | KB-3-1 6.84% | NIH3T3 4.92% | HACAT [2]

C[C@@H](NC(=O)c1ccc(C#Cc2cccc(F)c2)cn1)C(C)(C)O
inactive: CRL-7250 -12.8% | HaCat [1] | KB-3-1 7% | NIH3T3 2.74% | HACAT [2]

CN1CCN(C2=Nc3ccccc3Nc3ccc(Cl)cc32)CC1
inactive: CRL-7250 -0.222% | HaCat [1] | KB-3-1 -4.21% | NIH3T3 2.15% | HACAT [2]

O=C(O)C1=CO[C@@H](O[C@@H]2O[C@H](CO)[C@@H](O)[C@H](O)[C@H]2O)[C@@H]2C(CO)=CC[C@H]12
inactive: CRL-7250 -1.39% | HaCat [1] | KB-3-1 6.01% | NIH3T3 -3.54% | HACAT [2]

CCC(CC)Nc1nc(C)c(-c2ccc(OC(F)(F)F)cc2OC)nc1OC
inactive: CRL-7250 -15% | HaCat [1] | KB-3-1 0.138% | NIH3T3 0.268% | HACAT [2]

COc1ccc(NC(=O)c2ccc(-c3ccc(C(=N)N)cc3C)cc2)cc1N1CCN(C)CC1
inactive: CRL-7250 4.07% | HaCat [1] | KB-3-1 -9.57% | NIH3T3 2.92% | HACAT [2]

C=C1CC[C@@H]2[C@](C)(CO)[C@H](O)CC[C@@]2(C)[C@@H]1CC(O)C1=CCOC1=O (stereo not given in full)
inactive: CRL-7250 -6.08% | HaCat [1] | KB-3-1 | NIH3T3 | HACAT [2]

CCCN(CCc1ccsc1)C1CCc2c(O)cccc2C1 (stereo not given)
inactive: CRL-7250 4.38% | HaCat [1] | KB-3-1 0.967% | NIH3T3 | HACAT [2]

COC1=CC(=O)O/C1=C(/OC)[C@@H]1O[C@H]1c1ccccc1
inactive: CRL-7250 -14.3% | HaCat [1] | KB-3-1 -13.4% | NIH3T3 -27.3% | HACAT [2]
